Assay results as given in PubChem BioAssay.
Activity calls are given as the source filed them.

assay: growth modulation of vineyard yeast isolate – strain RM11-1a, OD600, basal, 24 h, primary screen (AID 1177);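 note: cultures grown under basal conditions with no added stressor; test concentration not given here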; conditions: S. cerevisiae RM11-1a growth, OD600, 24 h; higher = more signal, called active from +8 up or from −8 down

SMILES | z-score
COc1cc2c(cc1OC)CN(C(=O)[C@H]1[C@@H]3C(=O)O[C@@H](c4ccccc4)[C@@H](c4ccccc4)N3[C@@H](c3ccc(O)cc3)[C@]13C(=O)Nc1ccccc13)CC2 | 1.07 (inactive)
C=CCNC(=O)[C@@H]1[C@H]2C(=O)O[C@H](c3ccccc3)[C@H](c3ccccc3)N2[C@H](c2ccc(OCCO)cc2)[C@@]12C(=O)Nc1ccc(C#CCC(C(=O)OC)C(=O)OC)cc12 | 2.26 (inactive)
COCCOC(=O)N1C(=O)[C@@]2(c3cc(C#CC4(O)CCCCCC4)ccc31)[C@H](c1ccc(OCCO)cc1)N1[C@H](c3ccccc3)[C@H](c3ccccc3)OC(=O)[C@H]1[C@@H]2C(=O)N1CCN(c2ncccn2)CC1 | 3.15 (inactive)
CC1(C)[C@@H]2CC(C(O)C3C=CC4C(=O)N(c5ccccc5)C(=O)C4N3Nc3ccc([N+](=O)[O-])cc3)=C[C@H]1C2 (stereo partly drawn) | 0.08 (inactive)
NC(=O)NCC#Cc1ccc2c(c1)[C@]1(C(=O)N2)[C@H](C(N)=O)[C@H]2C(=O)O[C@H](c3ccccc3)[C@H](c3ccccc3)N2[C@@H]1c1ccc(O)cc1 | -0.732 (inactive)
O=C(c1ccccc1)N1Cc2ccccc2C[C@@]2(COC(c3ccc(OCCCO)cc3)=N2)C1=O | 2.02 (inactive)
C=CC[C@]1(C(=O)NCc2ccccc2)N=C(c2ccc(OCCCO)cc2)O[C@H]1c1ccccc1N=[N+]=[N-] | 0.599 (inactive)
CC1CC/C=C\[C@H]2OC34C=CCN(C(C)(C)C)C(=O)[C@H]3N(C(C)CO)C(=O)[C@@H]4C2C(=O)O1 (stereo partly drawn) | 0.723 (inactive)
